PubChem BioAssay AID1159580 (chemical genetic matrix, 2015)
Values joined by “and” are separate entries in the source; they are usually repeats but may differ in a detail not shown here. Identical values can stand only once. Among all 5,500 compounds or so, about 2,000 (36%) were called active. Another 18% or so got no clear call; they are omitted. Rule as the data show it: active = normalized growth mostly below about 0.91 (no sharp cut-off); inconclusive = no clear call, values can overlap the other calls; inactive = mostly above about 0.92. This is one part of the list.

Assay: chemical genetic growth profiling, strain panel (AID 1159580);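 also: tested at 20 µM; growth read once vehicle control cultures reached saturation at 30 °C; 1 = growth at the plate median or of vehicle wells; lower values mean less growth of the strain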
Details: S. cerevisiae deletion strains, growth OD

COc1ccc(-c2cc(=O)c3c(OC(C)=O)cc(OC(C)=O)cc3o2)cc1
normalized growth (locus YAL013W, strain DEP1, stronger effect = lower value): 0.955 (inactive)
normalized growth (locus YAL021C, strain ccr4, stronger effect = lower value): 0.947 (inactive)
normalized growth (locus YAL026C, strain drs2, stronger effect = lower value): 1.01 (inactive)
normalized growth (locus YAL030W, strain snc1, stronger effect = lower value): 0.99 (inactive)
normalized growth (locus YBL061C, strain skt5, stronger effect = lower value): 0.974 (inactive)
normalized growth (locus YBR009C, strain hhf1, stronger effect = lower value): 0.972 (inactive)
normalized growth (locus YBR021W, strain FUR4, stronger effect = lower value): 0.916 (inactive)
normalized growth (locus YBR023C, strain chs3, stronger effect = lower value): 0.972 (inactive)
normalized growth (locus YBR171W, strain sec66, stronger effect = lower value): 0.996 (inactive)
normalized growth (locus YBR229C, strain ROT2, stronger effect = lower value): 0.982 (inactive)
normalized growth (locus YBR231C, strain swc5, stronger effect = lower value): 0.922 (inactive)
normalized growth (locus YBR279W, strain paf1, stronger effect = lower value): 0.988 (inactive)
normalized growth (locus YCL011C, strain gbp2, stronger effect = lower value): 0.989 (inactive)
normalized growth (locus YCL016C, strain dcc1, stronger effect = lower value): 0.991 (inactive)
normalized growth (locus YCL029C, strain bik1, stronger effect = lower value): 0.958 (inactive)
normalized growth (locus YCL061C, strain MRC1, stronger effect = lower value): 0.989 (inactive)
normalized growth (locus YCL069W, strain vba3, stronger effect = lower value): 0.983 (inactive)
normalized growth (locus YCR088W, strain abp1, stronger effect = lower value): 0.996 (inactive)
normalized growth (locus YDL005C, strain med2, stronger effect = lower value): 0.991 (inactive)
normalized growth (locus YDL035C, strain GPR1, stronger effect = lower value): 0.975 (inactive)
normalized growth (locus YDL040C, strain nat1, stronger effect = lower value): 0.986 (inactive)
normalized growth (locus YDL074C, strain BRE1, stronger effect = lower value): 0.861 (inactive)
normalized growth (locus YDL101C, strain DUN1, stronger effect = lower value): 0.958 (inactive)
normalized growth (locus YDL134C, strain PPH21, stronger effect = lower value): 0.956 (inactive)
normalized growth (locus YDL185W, strain tfp1, stronger effect = lower value): 0.93 (inactive)
normalized growth (locus YDL192W, strain arf1, stronger effect = lower value): 0.965 (inactive)
normalized growth (locus YDR001C, strain nth1, stronger effect = lower value): 0.987 (inactive)
normalized growth (locus YDR069C, strain doa4, stronger effect = lower value): 0.981 (inactive)
normalized growth (locus YDR101C, strain arx1, stronger effect = lower value): 1 (inactive)
normalized growth (locus YDR137W, strain rgp1, stronger effect = lower value): 0.934 (inactive)
normalized growth (locus YDR150W, strain NUM1, stronger effect = lower value): 0.976 (inactive)
normalized growth (locus YDR159W, strain sac3, stronger effect = lower value): 0.974 (inactive)
normalized growth (locus YDR162C, strain NBP2, stronger effect = lower value): 0.948 (inactive)
normalized growth (locus YDR195W, strain ref2): 1 (inactive)
normalized growth (locus YDR297W, strain sur2, stronger effect = lower value): 0.98 (inactive)
normalized growth (locus YDR318W, strain mcm21, stronger effect = lower value): 0.936 (inactive)
normalized growth (locus YDR334W, strain swr1, stronger effect = lower value): 0.987 (inactive)
normalized growth (locus YDR335W, strain msn5, stronger effect = lower value): 0.995 (inactive)
normalized growth (locus YDR388W, stronger effect = lower value): 0.973 (inactive)
normalized growth (locus YDR392W, strain spt3, stronger effect = lower value): 0.646 (active)
normalized growth (locus YDR502C, strain sam2, stronger effect = lower value): 0.94 (inactive)
normalized growth (locus YEL003W, strain gim4, stronger effect = lower value): 0.968 (inactive)
normalized growth (locus YEL037C, strain rad23, stronger effect = lower value): 1 (inactive)
normalized growth (locus YEL061C, strain CIN8 (second series), stronger effect = lower value): 0.991 (inactive)
normalized growth (locus YEL061C, strain CIN8, stronger effect = lower value): 0.982 (inactive)
normalized growth (locus YER015W, strain faa2, stronger effect = lower value): 0.97 (inactive)
normalized growth (locus YER016W, strain bim1, stronger effect = lower value): 0.991 (inactive)
normalized growth (locus YER110C, stronger effect = lower value): 0.95 (inactive)
normalized growth (locus YER111C, strain swi4, stronger effect = lower value): 1 (inactive)
normalized growth (locus YER155C, strain BEM2 (second series), stronger effect = lower value): 0.846 (active)
normalized growth (locus YER155C, strain BEM2, stronger effect = lower value): 0.942 (inactive)
normalized growth (locus YER167W, strain BCK2, stronger effect = lower value): 0.993 (inactive)
normalized growth (locus YFR010W, strain ubp6, stronger effect = lower value): 1 (inactive)
normalized growth (locus YGL078C, strain dbp3, stronger effect = lower value): 0.961 (inactive)
normalized growth (locus YGL086W, strain mad1, stronger effect = lower value): 0.976 (inactive)
normalized growth (locus YGL167C, strain pmr1, stronger effect = lower value): 0.992 (inactive)
normalized growth (locus YGL173C, strain kem1, stronger effect = lower value): 0.982 (inactive)
normalized growth (locus YGL227W, strain vid30, stronger effect = lower value): 0.98 (inactive)
normalized growth (locus YGL240W, strain doc1, stronger effect = lower value): 0.985 (inactive)
normalized growth (locus YGL248W, strain PDE1, stronger effect = lower value): 0.935 (inactive)
normalized growth (locus YGL253W, strain hxk2, stronger effect = lower value): 0.97 (inactive)
normalized growth (locus YGR135W, strain pre9, stronger effect = lower value): 0.905 (inactive)
normalized growth (locus YGR252W, strain gcn5, stronger effect = lower value): 0.86 (inactive)
normalized growth (locus YHR013C, strain ard1, stronger effect = lower value): 0.968 (inactive)
normalized growth (locus YHR027C, strain rpn1, stronger effect = lower value): 0.991 (inactive)
normalized growth (locus YHR030C, strain SLT2, stronger effect = lower value): 0.972 (inactive) and 0.893 (inactive)
normalized growth (locus YHR079C, strain IRE1 (second series), stronger effect = lower value): 0.972 (inactive)
normalized growth (locus YHR079C, strain IRE1, stronger effect = lower value): 0.864 (inactive)
normalized growth (locus YHR094C, strain hxt1, stronger effect = lower value): 0.97 (inactive)
normalized growth (locus YHR129C, strain ARP1, stronger effect = lower value): 0.938 (inactive)
normalized growth (locus YHR142W, strain chs7, stronger effect = lower value): 0.951 (inactive)
normalized growth (locus YHR200W, strain rpn10, stronger effect = lower value): 0.959 (inactive)
normalized growth (locus YIL066C, strain RNR3, stronger effect = lower value): 0.994 (inactive)
normalized growth (locus YIL073C, strain SPO22, stronger effect = lower value): 0.852 (inactive)
normalized growth (locus YIL125W, strain kgd1, stronger effect = lower value): 0.991 (inactive)
normalized growth (locus YIR030C, strain dcg1, stronger effect = lower value): 0.955 (inactive)
normalized growth (locus YJL092W, strain hpr5, stronger effect = lower value): 1 (inactive)
normalized growth (locus YJL095W, strain BCK1 (second series), stronger effect = lower value): 0.992 (inactive)
normalized growth (locus YJL095W, strain BCK1, stronger effect = lower value): 0.884 (inactive) and 0.878 (active)
normalized growth (locus YJL115W, strain asf1, stronger effect = lower value): 0.989 (inactive)
normalized growth (locus YJL129C, strain trk1, stronger effect = lower value): 0.937 (inactive)
normalized growth (locus YJL134W, strain LCB3, stronger effect = lower value): 0.979 (inactive)
normalized growth (locus YJL154C, strain vps35, stronger effect = lower value): 0.997 (inactive)
normalized growth (locus YJL164C, strain tpk1, stronger effect = lower value): 0.98 (inactive)
normalized growth (locus YJL166W, strain qcr8, stronger effect = lower value): 0.953 (inactive)
normalized growth (locus YJL168C, strain set2, stronger effect = lower value): 0.97 (inactive)
normalized growth (locus YJL187C, strain SWE1 (second series), stronger effect = lower value): 0.927 (inactive)
normalized growth (locus YJL187C, strain SWE1, stronger effect = lower value): 1.01 (inactive)
normalized growth (locus YJR043C, strain POL32, stronger effect = lower value): 0.974 (inactive)
